Reference: PubChem BioAssay AID1159580 (chemical genetic matrix, 2015)
About 2,000 (36%) of roughly 5,500 compounds were called active. About 18% were inconclusive and are not listed. Cut-off read from the data, not from the text of the source: active = normalized growth mostly below about 0.91 (no sharp cut-off); inconclusive = no clear call, values can overlap the other calls; inactive = mostly above about 0.92. This is one part of the list.

Test: chemical genetic growth profiling, strain panel (AID 1159580);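 note: tested at 20 µM; growth read once vehicle control cultures reached saturation at 30 °C; 1 = growth at the plate median or of vehicle wells; lower values mean less growth of the strain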
Conditions: S. cerevisiae deletion strains, growth OD

Measured: normalized growth

NC(COCc1ccccc1)C(=O)O (stereo not drawn)
inactive: locus YHR030C, strain SLT2, stronger effect = lower value 1.01 | locus YHR079C, strain IRE1, stronger effect = lower value 1 | locus YJL095W, strain BCK1, stronger effect = lower value 0.995 | locus YJR066W, strain TOR1, stronger effect = lower value 0.891 | locus YLR113W, strain HOG1, stronger effect = lower value 1.01 | locus YNL183C, strain NPR1, stronger effect = lower value 0.904 | locus YOR231W, strain MKK1, stronger effect = lower value 1.01 | locus YPL256C, strain CLN2, stronger effect = lower value 0.999
